Mtb betalactam – beta-lactam sensitization of Mtb H37Rv. M. tuberculosis H37Rv growth with meropenem, percent inhibition. inhibition, % at 25 µM. 330,000 tested, 0.27% active; call rule not given here;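 also: growth measured after seven days incubation then overnight dye step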
RecA intein inh – Mtb RecA intein splicing inhibition | cell-free RecA intein splicing, fluorescence | inhibition, % (test concentration not listed) | 290,000 tested, 0.75% active | AID 2221; in the data active = inhibition above about 30%; inconclusive = no clear call, values can overlap the other calls
CCHFV vOTU inh – blocks the CCHF virus ovarian tumor domain protease. CCHFV vOTU protease, Pep-AMC fluorescence. inhibition, % at 11.5 µM. 370,000 tested, 0.55% active; in the data active = inhibition above about 30%
GDH-TPI counter-1 – inhibits GDH-TPI coupling enzymes, artifact for Mtb FBA screen; GDH-TPI coupled enzyme counterscreen, NADH absorbance; inhibition, % at 4.8 µM; 360,000 tested, 1.2% active; AID 588335; in the data active = inhibition above about 30%
FBA Mtb inh – Mtb fructose-bisphosphate aldolase inhibition. P9WQA3. purified M. tuberculosis FBA, fluorescence read-out. inhibition, % at 1 µM. 360,000 tested, 2.3% active
Mtb FBA inh conf – confirmation of M. tuberculosis fructose-bisphosphate aldolase inhibitors. 5,600 tested, 78% active. shares compounds with FBA Mtb inh. purified M. tuberculosis FBA, fluorescence read-out. AID 651616. inhibition, % at 1 µM
GDH-TPI counter-2 – counter-screen for M. tuberculosis FBA inhibitors: GDH-TPI coupled enzyme inhibition; 5,600 tested, 81% active; inhibition, % at 1 µM; AID 652141; shares compounds with FBA Mtb inh; GDH-TPI coupled enzyme counterscreen, fluorescence; in the data active = inhibition above about 10%
A number is an active result; 0 = inactive; ? = inconclusive; - = no result shown; + = active, no number. The list is not random: actives were taken first. Their share in the collection is about 4.2%. Rule as the data show it, unless noted: active = inhibition above about 27%; inactive = the rest.

SMILES	Mtb betalactam	RecA intein inh	CCHFV vOTU inh	GDH-TPI counter-1	FBA Mtb inh	Mtb FBA inh conf	GDH-TPI counter-2
COc1ccc(-n2c(C)nnc2SCC(=O)NC2CC2)cc1	0	0	0	0	92	42	34
c1ccc(-c2nccc(-c3ccc4c(c3)OCO4)n2)cc1	0	0	0	0	0	-	-
Cc1ccccc1NC(=O)C[C@H]1CC[C@H]2[C@@H](COc3ccc(NC(=O)Nc4ccccc4)cc3C(=O)N2C)O1	-	-	0	-	-	-	-
CCN=C1NC(CCc2ccccc2)C(C(=O)OC)=C(C)N1Cc1ccc(C(F)(F)F)cc1 (stereo unspecified)	-	-	0	-	-	-	-
Cc1occc1C(=O)NNC(=O)CN1C(=O)NC(C)(c2ccccc2)C1=O (stereo unspecified)	0	0	0	0	0	-	-
CCCCNC(=O)C[C@H]1C[C@@]2(C(=O)OC)C(=C[C@H](C(C)(C)C)O[C@@H]2C)N(Cc2ccc(Cl)cc2Cl)C1=O	-	-	0	-	-	-	-
O=S(=O)(NCc1ccc(F)cc1)c1ccc(-c2cnc(C3CC3)o2)cc1	0	0	0	0	28.5	0	15.9
C=C1c2cc(OC)ccc2NC(=O)N1CC	0	0	0	0	34.3	0	0
O=C(O)c1cccc(N(CCO)CCO)c1	0	0	0	0	38.7	98.6	75.3
CCOc1cc(CCNC(=O)c2cc3ccsc3n2C)ccc1OC	-	-	0	-	-	-	-
O=C(NC1CCC(O)CC1)c1cc(-c2ccco2)nc2ccccc12 (stereo unspecified)	0	0	0	0	62	53	38
Cc1ccc(S(=O)(=O)N2CCCCC2)cc1NC(=O)C1CC(=O)N(c2ccc3c(c2)OCCO3)C1 (stereo unspecified)	0	0	0	0	0	-	-
Cc1ccc2cc3cc(C(=O)NCCCN4CCc5ccccc5C4)oc3nc2c1	0	0	0	34.7	69.8	183.7	133.8
COC(CNC(=O)c1cccc(-n2c(=S)[nH]c3cc(Cl)ccc3c2=O)c1)OC	0	0	0	0	68.0	+	159.1
Cc1cc(OCC(=O)NC2CC2)c2c(C)cc(=O)oc2c1	0	0	-	0	80	51	38
CC1(C)CC(=O)c2cc(OCC(=O)NCCCN3CCN(c4ccccc4F)CC3)ccc2O1	0	0	0	0	0	-	-
CCN1CCCC1CNC(=O)c1cc2c(OC)c(OC)c(OC)cc2[nH]1 (stereo unspecified)	0	0	0	0	0	-	-
CCCCn1nc2cc(C(=O)NCC3CC3)ccc2c1OCC	0	0	0	0	88	144	116
Cc1ccc(NC(=S)Nc2cccc3ccccc23)cc1	0	0	0	0	0	-	-
COCC(=O)N(C)c1nnc(-c2ccccn2)s1	0	0	0	0	51.8	91.7	68.9
CCCCn1nc2cc(C(=O)NC[C@@H]3CCCO3)ccc2c1OCC	0	0	0	0	63	124	95
Cc1cc(N2CCN(C(=O)Oc3ccc(C(F)(F)F)cc3)CC2)c2ccccc2n1	-	-	0	-	-	-	-
Cc1ccc(NC(=O)CC(C)S(=O)(=O)c2ccc3c(c2)NC(=O)CO3)c(Cl)c1 (stereo unspecified)	0	0	0	0	71	+	+
CCN(CC)CCN1C(=O)c2ccccc2NC1c1ccc(Br)cc1 (stereo unspecified)	0	0	0	0	84.3	120.7	101.0
Cc1cc(=O)oc2cc(OCC(=O)OCC(=O)Nc3ccc(C(C)C)cc3)ccc12	0	0	0	0	29.3	86.3	69.3
SMILES	Mtb betalactam	RecA intein inh	CCHFV vOTU inh	GDH-TPI counter-1	FBA Mtb inh	Mtb FBA inh conf	GDH-TPI counter-2
O=C(CCN1C(=O)NC2(CCCC2)C1=O)Nc1ccc(-c2nc3ccccc3s2)cc1	0	-	0	0	40	174	119
OCCNc1ncnc2c1sc1nc(N3CCOCC3)c3c(c12)CCC3	0	0	0	0	0	-	-
Cc1cc(N/N=C/c2c[nH]c3ccccc23)c2ccccc2n1	0	0	0	0	0	-	-
N#Cc1c(C(F)(F)F)cc(-c2ccco2)nc1SCc1ccncc1	0	0	0	0	29	56	32
Cc1cccc(NC(=O)CNC(=O)COC(=O)C2CC2C)c1C (stereo unspecified)	0	-	0	0	30	0	0
Cc1cc(=O)n2cccc(O)c2n1	0	0	0	0	75	+	+
CC(C)(C)c1ccc(S(=O)(=O)N2CCC(C(=O)NCc3cccs3)CC2)cc1	-	-	0	-	-	-	-
CCOC(=O)c1c(-c2ccc(OC)cc2)oc2ccc(O)cc12	0	0	0	0	0	-	-
CN(C)c1cccc(/C=C2\CC3(OC(=O)C4CCCC4)CCCN2C3)c1 (stereo unspecified)	-	-	0	-	-	-	-
C=CCN(c1ccccc1)S(=O)(=O)c1cccc(C(=O)OCC(=O)NCCOC)c1	0	0	0	0	0	-	-
Cc1nn(-c2ccccn2)c2c1-c1nc(N)ncc1CC2	0	0	0	0	30	0	0
COC(=O)c1cc2c(c3c4cc(C#N)ccc4n(S(=O)(=O)c4ccc(C)cc4)c13)C(=O)N(C)C2	-	-	0	-	-	-	-
CC(=O)Nc1ccc(S(=O)(=O)NC(C)c2ccccc2)cc1 (stereo unspecified)	0	0	0	0	31	123	95
COc1cc(-c2nc(C(=O)NCC3CCCO3)cc3c2[nH]c2ccccc23)cc(OC)c1OC (stereo unspecified)	0	0	0	0	38.1	59.6	50.4
CCOc1c2ccc(C(=O)NCCCCc3ccccc3)cc2nn1C	0	0	0	0	60	0	0
O=C(Cc1cccs1)N1CCN(c2ccccn2)CC1	0	0	0	0	29	54	43
CCOc1ccccc1Oc1c(C)oc2c(CN3CCN(CCO)CC3)c(O)ccc2c1=O	0	0	0	0	80.3	0	0
O=C(Nc1ccc(Cl)c(Cl)c1)C1CCN(c2ncccn2)CC1	-	-	0	-	-	-	-
Cc1ccc2c(N)c(C)ccc2c1	0	0	0	0	48.9	0	0
O=C(CN1C(=O)NC2(CCCCCCC2)C1=O)N1CCN(C(=O)c2ccco2)CC1	0	0	0	0	42	+	161
C[C@@H](C(=O)NCCc1ccccc1F)N1C(=O)N2CCc3c([nH]c4ccccc34)[C@@]2(C)C1=O	0	0	0	0	31.8	+	188.2
c1ccc(-c2nc(N3CCN(c4ccccc4)CC3)nc(-n3ccnc3)n2)cc1	0	0	0	0	0	-	-
O=S1(=O)c2ccc(N3CCN(Cc4ccccc4F)CC3)cc2Oc2ccccc2CN1Cc1cn(Cc2cccc(F)c2)nn1	-	-	0	-	-	-	-
O=C(CN1C(=O)NC2(CCCC2)C1=O)N1CCN(C(=O)c2ccco2)CC1	0	0	0	0	0	-	-
CCOC(=O)[C@@]12CN(C(=O)OC(C)(C)C)CC=C1N(Cc1ccc(OC)cc1)C(=O)[C@H]2CC(=O)N1CCN(C(=O)c2ccco2)CC1	-	-	0	-	-	-	-
C[C@H]1CCCN1c1ccc2c(c1)O[C@@H]1CCN(C1)S2(=O)=O	-	-	0	-	-	-	-
CCCC1CCC2(CCC(=O)N2CCOC)CC1 (stereo unspecified)	-	-	0	-	-	-	-

Source: PubChem BioAssay (several laboratories)
